Shown is part of a subset that was picked to be rich in hits.
Glioma ERSR ind: induces the endoplasmic reticulum stress response in human glioma cells; U87-MG GRP78 promoter luciferase reporter, 16 h; Potency, µM, inactives show at the highest dose activation, actives largely listed as activators; 0.02% of 420,000 active; also: series mostly up to about 76 µM; % of control where 0% means no effect; nearly all actives have a fitted effect of over 35% in size
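Stably transfected U87-MG human glioma cells carrying a GRP78-based luminescent sensor were seeded at 1000 cells/well, pin-dosed with compounds and incubated 16 h. Luciferase reagent was then added, and end-point luminescence was read after 10 min at room temperature.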
Sfp inh: blocks B. subtilis Sfp PPTase activity; Q9F4F7; Biochemical Sfp PPTase activity, qHTS; Potency, µM, without a hit: largest response in the series, negative = inhibition, actives largely listed as inhibitors; 3.5% of 310,000 active; AID 1490;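 also: the enzyme is Sfp with the accession as filed and its product quenches rhodamine fluorescence; 0% = enzyme reaction without inhibitor and -100% = no enzyme wells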
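Step 1, compound plus 15 nM Sfp-PPTase, 15 min, room temperature. Step 2, add rhodamine-CoA (5 uM) and BHQ-2-YbbR (12.5 uM). Step 3, read 525/598 nm fluorescence at 0 and 30 min.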
ALOX12 inh: ALOX12 (human) lipoxygenase inhibition; AID 1671190; P18054; purified 12hLO, xylenol orange hydroperoxide absorbance; Potency, µM (highest dose often 108 µM), without a hit: top-dose activity change, negative = inhibition, actives largely listed as inhibitors; 1.1% of 580,000 active; also: % is scaled to controls: 0 for no effect and ±100 for the full control effect
Target sequence (P18054 whole entry, looked up): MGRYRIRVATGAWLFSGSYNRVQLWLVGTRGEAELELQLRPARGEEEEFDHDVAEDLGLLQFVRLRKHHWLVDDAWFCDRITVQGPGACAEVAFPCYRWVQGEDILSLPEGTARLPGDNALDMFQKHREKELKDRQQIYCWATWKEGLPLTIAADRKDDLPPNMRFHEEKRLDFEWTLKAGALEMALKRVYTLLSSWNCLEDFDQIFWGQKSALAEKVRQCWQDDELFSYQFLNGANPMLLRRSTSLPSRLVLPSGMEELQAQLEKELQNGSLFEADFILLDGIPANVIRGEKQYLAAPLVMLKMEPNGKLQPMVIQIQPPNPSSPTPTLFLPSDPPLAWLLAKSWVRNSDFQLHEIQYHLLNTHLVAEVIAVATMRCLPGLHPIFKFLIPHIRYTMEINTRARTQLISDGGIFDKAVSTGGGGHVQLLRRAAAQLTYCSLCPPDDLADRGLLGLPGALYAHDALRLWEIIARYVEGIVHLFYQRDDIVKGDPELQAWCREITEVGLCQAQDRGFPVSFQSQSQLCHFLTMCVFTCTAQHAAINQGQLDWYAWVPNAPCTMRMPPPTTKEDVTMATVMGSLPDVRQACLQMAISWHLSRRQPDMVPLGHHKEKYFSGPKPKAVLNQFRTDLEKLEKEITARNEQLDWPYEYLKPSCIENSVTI
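Purified human 12hLO at 150 nM in 25 mM Hepes, 0.01% Triton X-100, pH 7.0, preincubated 15 min at room temperature with compound. Reaction started with 40 uM arachidonic acid, 30 min at room temperature. Hydroperoxide measured by Fe-xylenol orange, 573/405 nm absorbance ratio.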
G9a block: inhibitors of human histone lysine methyltransferase G9a; AID 504332; 8.8% of 350,000 active; G9a H3K9 monomethylation, AlphaScreen, 2 h; Potency, µM (highest dose often 102 µM), for the others: top-dose activity, negative = inhibition, most hits filed as inhibitors; also: % is scaled to controls: 0 for no effect and ±100 for the full control effect; nearly all actives have a fitted effect of over 75% in size
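Quantitative HTS format: methyltransferase activity on a biotin-tagged H3K9 peptide is measured by AlphaScreen, using a rabbit anti-monomethyl-H3K9 antibody with streptavidin donor and anti-IgG acceptor beads. Final levels are 20 nM enzyme, 500 nM peptide, 20 uM SAM; 2 h RT.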
VDR inh: inhibitors of human vitamin D receptor; P11473; VDR-SRC2-3 peptide fluorescence polarization, 2 h; Potency, µM, for the others: max response, negative = inhibition, actives largely listed as inhibitors; 0.93% of 400,000 active; AID 504847; also: % is scaled to controls: 0 for no effect and ±100 for the full control effect
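VDR–SRC2-3 interaction, FP format. Cmpds 23 nl via pintool, brief spin, 2 h ambient incubation.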
Active calls of the source: *; ? = inconclusive; nt = not tested or not shown; ! = not active in a repeat; [ ] = another dose, or the depositor's remark. Calls follow the shape of the dose curve; as a rule, active = well fitted curve in the direction sought with a large enough effect; inconclusive = small, poorly fitted or top-dose-only effect, or another doubt; inactive = no such curve, though single readings can be large; an effect the other way counts as inactive or inconclusive. Potency is read from the fitted curve at half-maximal effect.

SMILES	Glioma ERSR ind	Sfp inh	ALOX12 inh	G9a block	VDR inh
CN1CCC(N2C[C@@H]3OCC(=O)N[C@@H]3C2)CC1	nt	nt	24.2%[176 µM]	nt	nt
CCCC[N+]12CCC(CC1)C(=C(c1ccccc1)c1ccccc1)C2	-3.5%	1.2%	?	10µM*	-4.8%
CN1C(=O)NC(=O)[C@]2(Cc3ccccc3N3CCN(c4ccccc4)CC32)C1=O (stereo partly drawn)	7.1%	-16.6%	-23.6%	3.16µM*	?
O=c1c2cc([N+](=O)[O-])ccc2nc(CN2CCOCC2)n1-c1ccccc1F	nt	22.4µM*	nt	2.82µM*	nt
Cc1ccc(/C=C2\C(=O)NC(=S)N(c3ccccc3F)C2=O)s1	-14.4%	14.1µM*	39.8µM*	?	?
COc1cc(C=C2C(=O)NC(=O)NC2=O)ccc1OCc1ccc([N+](=O)[O-])cc1	0.4%	31.6µM*	?	25.1µM*	?
CC(=O)Nc1ccc(S(=O)(=O)NC[C@H]2C[C@@H]3CCN2C[C@@H]3c2cc(-c3ccc(N(C)C)cc3)nc(C)n2)cc1	nt	nt	-10.9%	nt	nt
Cc1cc(/C=C2\C(=O)NC(=O)N(c3cccc(F)c3)C2=O)c(C)n1-c1cc(C(=O)O)cc(C(=O)O)c1	-0.3%	-21.1%	?	nt	8.6%
O=C1NC(=O)N(c2cccc(Cl)c2)C(=O)/C1=C\c1ccc(Sc2nc3ccccc3[nH]2)o1	4.2%	39.8µM*	10µM*	3.16µM*	?
O=C1NC(=O)C(=Cc2cc([N+](=O)[O-])ccc2N2CCCCC2)C(=O)N1	-1.7%	15.7%	-18.5%	10.0%[59 µM]	-3.5%
O=C1NCc2ccccc2CC12CCN(Cc1ccc(Br)cn1)C2 (stereo not drawn)	nt	nt	2.1%[6.33 µM]	nt	nt
COc1ccc(N2C(=O)NC(=O)/C(=C\c3cn(C)c4ccccc34)C2=O)cc1	-0.3%	-13.2%	nt	25.0%[0.501 µM]	-4.0%
CN1C(=O)C(=Cc2c(OCc3cnc(Cl)s3)ccc3ccccc23)C(=O)N(C)C1=O	10.6%	?	-28.8%	?	?
CN1CCNc2cc(Nc3ccc(F)c(Cl)c3)ncc2C1	nt	nt	-16.4%[176 µM]	nt	nt
COc1ccc(NC(=O)N2[C@H]3CC[C@@H]2c2cnc(-c4ccccc4)nc2C3)cc1OC	nt	nt	19.8%	nt	nt
N#Cc1cccnc1N1CC2CCC(C1)N2CC(F)(F)F	nt	nt	-5.2%[12.5 µM]	nt	nt
CC1=C(C(=O)O)N2C(=O)C(NC(=O)c3nn(C)cc3[N+](=O)[O-])C2SC1 (stereo not drawn)	-2.9%	3.98µM*	?	3.55µM*	?
CCCCCCCCCCCCCCCC[n+]1ccccc1	-10.8%	50.1µM*!	?	-35.4%[2.33 µM]	-4.5%
O=C1NC(=O)N(c2ccccc2)C(=O)/C1=C/c1coc2ccc(O)cc2c1=O	-5.3%	50.1µM*	44.7µM*	-114.4%[59 µM]	50.1µM*
Cn1c(O)c(/C=C2\C=Nc3ccccc32)c(=O)n(C)c1=O	5.1%	22.4%	-18.5%	?	-14.7%
COc1ccc(-c2cc([C@H]3CN4CC[C@H]3C[C@@H]4CNC(=O)NC(C)C)n(C)n2)cc1	nt	nt	1.9%[176 µM]	nt	nt
COc1ccc(C(=O)N2[C@H]3CC[C@@H]2c2cnc(C)nc2C3)c(OC)c1	nt	nt	23.0%	nt	nt
CN1C(=O)NC(=O)C2(Cc3ccccc3N3CCOCC32)C1=O (stereo not drawn)	-1.0%	-1.3%	11.5%	-1.4%[59 µM]	3.0%
S=c1[nH]c2cc(Br)cnc2[nH]1	-2.9%	22.4µM*	39.8µM*	3.16µM*	-5.6%
O=C1NC[C@H]2CN(Cc3ccccc3)CCN12	nt	nt	-38.7%[176 µM]	nt	nt
SMILES	Glioma ERSR ind	Sfp inh	ALOX12 inh	G9a block	VDR inh
CC(=O)[O][Hg][c]1ccccc1	-12.8%	0.178µM*	nt	?	1.78µM*
CCOC(=O)C1=C(NC(=S)NC(=O)c2ccccc2)c2ccccc2CC12CCCC2	4.2%	8.7%	20µM*	-13.7%[59 µM]	-21.1%
CCOc1ccc(CN(CCc2ccc3c(c2)OCO3)Cc2cccc(C)c2)cc1	-3.4%	nt	?	0.891µM*	-5.1%
Cc1noc(C)c1COc1ccc(CC(=O)N2CCCN(C)CC2)cc1	nt	nt	-33.4%	nt	nt
CCOC(=O)C1(c2ccccc2)CCCN(C)CC1 (stereo not drawn)	-2.4%	nt	nt	nt	nt
Cn1c(CN2CCC(C#N)(c3ccccc3)CC2)nnc1C1CC(N)C1 (stereo not drawn)	nt	nt	44.2%	nt	nt
Cc1ccc(N2C(=O)NC(=O)/C(=C\c3ccc(N4CCOCC4)cc3)C2=O)cc1	-0.2%	17.8µM*	?	?	?

Screening results: PubChem, National Center for Advancing Translational Sciences (NCATS)
